In PubChem BioAssay (NCI):
About 79,000 compounds went through this panel and 15% of them were active in at least one assay; those are over-represented in the sample as a whole. Calls of active or inactive are those of the source. Rule as the data show it: active = growth inhibition above about 70%; inactive = the rest.

How the values were obtained:
[1] = NCI Yeast Anticancer Drug Screen. Data for the rad52 strain (AID 147);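 also: 0% = growth of vehicle-treated control cultures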; settings: S. cerevisiae rad52 mutant growth inhibition, stronger effect = higher value
How it was run: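 Genetically altered yeast (DNA damage repair defect) treated with compound; inhibition calculated relative to vehicle.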

[2] = NCI Yeast Anticancer Drug Screen. Data for the rad50EPP+ strain (AID 151);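 also: 0% = growth of vehicle-treated control cultures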; settings: S. cerevisiae rad50 mutant strain, stronger effect = higher value
How it was run: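 Strain rad50EPP+; compound exposure; % growth inhibition vs vehicle.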

[3] = NCI Yeast Anticancer Drug Screen. Data for the mgt1 strain (AID 153); settings: S. cerevisiae mgt1 mutant growth inhibition, stronger effect = higher value
How it was run: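 Read-out: yeast growth inhibition vs vehicle control. Strain mgt1, drawn from a panel altered in DNA damage repair or cell cycle control.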

[4] = NCI Yeast Anticancer Drug Screen. Data for the rad50 strain (AID 155);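 also: 0% = growth of vehicle-only cultures of the same strain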; settings: S. cerevisiae rad50 strain growth inhibition, stronger effect = higher value
How it was run: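 Compounds were tested on a yeast strain with an engineered DNA damage repair alteration; the reported value is growth inhibition normalised to vehicle treatment.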

[5] = NCI Yeast Anticancer Drug Screen. Data for the mec2-1 strain (AID 157); settings: S. cerevisiae mec2-1 strain, stronger effect = higher value
How it was run: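 Cells of the genetically defined mec2-1 yeast strain are incubated with test compound. Inhibition of growth is calculated against vehicle-treated controls.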

[6] = NCI Yeast Anticancer Drug Screen. Data for the rad14 strain (AID 159);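 also: 0% = growth of vehicle-treated control cultures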; settings: S. cerevisiae rad14 strain growth inhibition, stronger effect = higher value
How it was run: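 Compound-treated yeast with a defined DNA-repair lesion; growth inhibition normalised to vehicle-treated cultures.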

[7] = NCI Yeast Anticancer Drug Screen. Data for the sgs1 mgt1 strain (AID 161);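 also: 0% = growth of cultures given vehicle only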; settings: S. cerevisiae sgs1 mgt1 strain, stronger effect = higher value
How it was run: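 Mutant yeast exposed to compound; growth scored against vehicle-only wells.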

[8] = NCI Yeast Anticancer Drug Screen. Data for the CLN2oe strain (AID 163);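 also: 0% = growth of vehicle-only control cultures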; settings: S. cerevisiae CLN2oe strain, stronger effect = higher value
How it was run: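 Strain altered in cell-cycle control, incubated with compound; growth compared to solvent-treated controls.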

[9] = NCI Yeast Anticancer Drug Screen. Data for the cln2 rad14 strain (AID 165);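 also: 0% = growth equal to vehicle treated cultures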; settings: S. cerevisiae cln2 rad14 strain, stronger effect = higher value
How it was run: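 The screen exposed genetically defined yeast (cln2 rad14) to test compounds and scored growth inhibition relative to vehicle-treated controls.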

[10] = NCI Yeast Anticancer Drug Screen. Data for the bub3 strain (AID 167); settings: S. cerevisiae bub3 mutant strain, stronger effect = higher value
How it was run: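 Growth of a checkpoint-deficient yeast mutant is measured after compound exposure. Values represent inhibition relative to vehicle.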

[11] = NCI Yeast Anticancer Drug Screen. Data for the wt2 strain (AID 169);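 also: 0% = growth of vehicle-treated yeast cultures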; settings: S. cerevisiae wt2 strain growth inhibition, stronger effect = higher value
How it was run: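 Steps: yeast strain treated with compound; growth recorded; inhibition calculated relative to cultures given vehicle alone.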

[12] = NCI Yeast Anticancer Drug Screen. Data for the sgs1 strain (AID 173);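 also: 0% = growth of vehicle-only control cultures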; settings: S. cerevisiae sgs1 mutant, stronger effect = higher value
How it was run: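 Inhibition of yeast growth served as the measure. The mutant strain was treated with each compound, and growth was normalised to cultures receiving vehicle alone.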

[13] = NCI Yeast Anticancer Drug Screen. Data for the mlh1 rad18 strain (AID 175); settings: S. cerevisiae mlh1 rad18 strain growth inhibition, stronger effect = higher value
How it was run: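 Compound-treated yeast growth, normalised to vehicle controls. Strain bears defined DNA repair mutations.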

[14] = NCI Yeast Anticancer Drug Screen. Data for the rad18 strain (AID 177); settings: S. cerevisiae rad18 mutant growth inhibition, stronger effect = higher value
How it was run: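 Inhibition values reflect reduced yeast growth compared with vehicle-treated controls, using a strain engineered with a DNA damage repair defect.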

[15] = NCI Yeast Anticancer Drug Screen. Data for the mlh1 strain (AID 171);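 also: 0% = growth of vehicle-treated control cultures of the same strain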; settings: S. cerevisiae mlh1 strain growth inhibition, stronger effect = higher value
How it was run: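 Yeast screen: mutant strain plus compound, growth scored against vehicle control wells.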

[16] = at 5.0 µM (retest, dose inferred, filed as 0.5)
[17] = at 50.0 µM (retest, dose inferred, filed as 5.0)

Measured: growth inhibition

COc1cc2ccnc(-c3c4ccccc4c(N)c4c(OC)c(OC)ccc34)c2cc1OC
active: [1]; at 33.0 µM 86% | [1]; at 100.0 µM 93% | [4]; [16] 78% | [4]; at 11.0 µM 77% | [4]; at 33.0 µM 90% | [4]; [17] 78% | [4]; at 100.0 µM 94% | [12]; at 100.0 µM 70% | [13]; at 50.0 µM 72.7% | [14]; at 100.0 µM 74%
inactive: [1]; at 1.2 µM 5% | [1]; at 3.7 µM 20% | [1]; at 11.0 µM 60% | [2]; at 1.2 µM 0% | [2]; at 3.7 µM 11% | [2]; at 11.0 µM 22% | [2]; at 33.0 µM 31% | [2]; at 100.0 µM 49% | [3]; at 1.2 µM -1% | [3]; at 3.7 µM -1% | [3]; at 11.0 µM 0% | [3]; at 33.0 µM 2% | [3]; at 100.0 µM 50% | [4]; at 1.2 µM 16% | [4]; at 3.7 µM 50% | [4]; at 50.0 µM 19.3% | [5]; at 1.2 µM -1% | [5]; at 3.7 µM 2% | [5]; [16] 33% | [5]; at 11.0 µM 1% | [5]; at 33.0 µM 7% | [5]; [17] 33% | [5]; at 50.0 µM -2.3% | [5]; at 100.0 µM 46% | [6]; at 1.2 µM 1% | [6]; at 3.7 µM 1% | [6]; at 11.0 µM 3% | [6]; at 33.0 µM 8% | [6]; at 100.0 µM 43% | [7]; [16] 24% | [7]; [17] 24% | [7]; at 50.0 µM -13.9% | [8]; at 1.2 µM -1% | [8]; at 3.7 µM 7% | [8]; at 11.0 µM 9% | [8]; at 33.0 µM 17% | [8]; at 100.0 µM 37% | [9]; [16] 22% | [9]; [17] 22% | [9]; at 50.0 µM 10.8% | [10]; at 1.2 µM -5% | [10]; at 3.7 µM 1% | [10]; [16] -3% | [10]; at 11.0 µM 9% | [10]; at 33.0 µM -4% | [10]; [17] -3% | [10]; at 50.0 µM 6.45% | [10]; at 100.0 µM 24% | [11]; at 1.2 µM -2% | [11]; at 3.7 µM -2% | [11]; at 11.0 µM -2% | [11]; at 33.0 µM 4% | [11]; at 100.0 µM 47% | [12]; at 1.2 µM -1% | [12]; at 3.7 µM 1% | [12]; at 11.0 µM 6% | [12]; at 33.0 µM 23% | [13]; [16] 23% | [13]; [17] 23% | [14]; at 1.2 µM 0% | [14]; at 3.7 µM -5% | [14]; at 11.0 µM 8% | [14]; at 33.0 µM 31%

CCN(CC)CCN(C)CCc1ccc(Br)cc1
inactive: [2]; at 1.2 µM -3% | [2]; at 3.7 µM -3% | [2]; at 11.0 µM -2% | [2]; at 33.0 µM -2% | [2]; at 100.0 µM -3% | [3]; at 1.2 µM 5% | [3]; at 3.7 µM 10% | [3]; at 11.0 µM 40% | [4]; at 1.2 µM 7% | [4]; at 3.7 µM 10% | [4]; [16] -6% | [4]; at 11.0 µM 20% | [4]; at 33.0 µM 50% | [4]; [17] 11% | [4]; at 50.0 µM 31.8% | [5]; at 1.2 µM 10% | [5]; at 3.7 µM 17% | [5]; [16] 8% | [5]; at 11.0 µM 26% | [5]; at 33.0 µM 43% | [5]; [17] 26% | [5]; at 50.0 µM 33.6% | [6]; at 1.2 µM 15% | [6]; at 3.7 µM 36% | [6]; at 11.0 µM 57% | [7]; [16] 5% | [7]; [17] 41% | [7]; at 50.0 µM 68.4% | [8]; at 1.2 µM 11% | [8]; at 3.7 µM 15% | [8]; at 11.0 µM 35% | [8]; at 33.0 µM 64% | [9]; [16] 10% | [9]; [17] 52% | [9]; at 50.0 µM 53.4% | [10]; at 1.2 µM 10% | [10]; at 3.7 µM 16% | [10]; [16] 13% | [10]; at 11.0 µM 35% | [10]; at 33.0 µM 67% | [10]; [17] 21% | [10]; at 50.0 µM 53.5% | [11]; at 1.2 µM 6% | [11]; at 3.7 µM 11% | [11]; at 11.0 µM 33% | [11]; at 33.0 µM 68% | [15]; at 1.2 µM 7% | [15]; at 3.7 µM 13% | [15]; at 11.0 µM 31% | [15]; at 33.0 µM 60%
active: [3]; at 33.0 µM 84% | [3]; at 100.0 µM 96% | [4]; at 100.0 µM 85% | [5]; at 100.0 µM 78% | [6]; at 33.0 µM 87% | [6]; at 100.0 µM 97% | [8]; at 100.0 µM 89% | [10]; at 100.0 µM 84% | [11]; at 100.0 µM 94% | [15]; at 100.0 µM 94%
